# Bioassay records as filed in PubChem BioAssay.
# Dyrk1A ADPGlo: Dyrk1A (rat) kinase inhibition | Q63470 | ADP-Glo luminescence, NFATc1 peptide | inhibition, % at 12.5 µM | 310,000 tested, 0.43% active | AID 504441; in the data active = inhibition above about 50%
# aDG glyco act: alpha-DG glycosylation activation | Pro5-aDG cells, alpha-DG glycosylation AlphaScreen (IIH6); 0% Pro5, 100% B10-LARGE cell signal | activation, % at 10 µM | 360,000 tested, 0.22% active | AID 624168;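 active = activation of at least 8% versus controls, or a plate z-score of at least 8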;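 note: Pro5 are CHO cells carrying HIG-tagged alpha-DG that lacks glycosylation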
# NPR1 activator: GC-A (human) enzyme activation | P16066 | HEK293 GC-A cells, cGMP TR-FRET, EC30 ANP; 0% at EC30 ANP, 100% saturating ANP | activation, % at 10 µM | 370,000 tested, 0.14% active | AID 1671463; in the data active = activation above about 40%
# HSF1 inh: HSF1 inhibition; NIH3T3-HGL HSE-luciferase, MG132-induced, luminescence 8 h; active compounds read low; 300,000 tested, 0.77% active; AID 2098; activity change, negative = inhibition, % at 7.5 µM (by protocol);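 active = more than half of replicate wells show activity change below -50%, luminescence cut by over half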;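 note: luciferase reports HSF-1 transcriptional activity via heat shock element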
# HSF-1 act: increases HSF-1 driven luciferase reporter signal. NIH3T3-HGL HSF-1 luciferase reporter, MG132, 8 h; 100% = twice DMSO control signal. activation, % at 9 µM. 300,000 tested, 1.7% active;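 active = mean replicate activation of at least 50% with a set share of replicates each reaching 50%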
# NPR2 activator: GC-B (human) receptor activation; HEK293-GC-B cells, CNP EC30, cGMP TR-FRET; 0% at EC30 CNP, 100% saturating CNP; activation, % at 10 µM; 370,000 tested, 0.11% active;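 active = activation at 10 µM reaching about 35% in either raw or pattern-adjusted values, limit read from the data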
# Target sequence (P20594 whole entry, looked up): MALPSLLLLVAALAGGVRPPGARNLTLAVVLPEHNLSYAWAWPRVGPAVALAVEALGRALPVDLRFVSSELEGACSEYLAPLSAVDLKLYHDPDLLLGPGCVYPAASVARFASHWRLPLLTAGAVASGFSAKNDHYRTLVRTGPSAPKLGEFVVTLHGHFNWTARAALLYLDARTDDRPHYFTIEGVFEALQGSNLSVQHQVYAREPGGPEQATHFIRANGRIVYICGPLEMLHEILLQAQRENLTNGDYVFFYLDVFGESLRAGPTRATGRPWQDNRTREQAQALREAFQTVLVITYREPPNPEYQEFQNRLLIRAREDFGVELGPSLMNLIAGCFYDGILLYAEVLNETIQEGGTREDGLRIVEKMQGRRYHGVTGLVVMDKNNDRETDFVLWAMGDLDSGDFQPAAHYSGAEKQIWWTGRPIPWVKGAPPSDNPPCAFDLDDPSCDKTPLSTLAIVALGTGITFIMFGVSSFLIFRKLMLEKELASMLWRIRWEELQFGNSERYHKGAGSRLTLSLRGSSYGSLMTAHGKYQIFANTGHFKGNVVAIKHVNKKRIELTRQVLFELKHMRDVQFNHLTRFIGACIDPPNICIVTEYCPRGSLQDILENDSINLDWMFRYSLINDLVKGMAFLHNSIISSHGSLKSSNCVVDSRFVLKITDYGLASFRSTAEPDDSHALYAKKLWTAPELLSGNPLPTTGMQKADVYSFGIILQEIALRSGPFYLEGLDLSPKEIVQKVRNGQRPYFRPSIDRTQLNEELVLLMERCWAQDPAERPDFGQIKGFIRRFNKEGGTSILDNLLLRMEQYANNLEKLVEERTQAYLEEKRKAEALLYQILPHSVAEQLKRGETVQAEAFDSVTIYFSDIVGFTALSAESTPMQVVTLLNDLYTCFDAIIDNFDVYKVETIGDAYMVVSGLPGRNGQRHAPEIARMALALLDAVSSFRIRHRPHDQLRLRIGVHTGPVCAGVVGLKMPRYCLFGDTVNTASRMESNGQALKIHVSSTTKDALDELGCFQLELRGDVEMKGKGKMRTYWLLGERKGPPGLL
# Numbers stand for hits; 0 = inactive; - = no result shown. Only some compounds are listed: those with a hit (about 2.5% of all), similar ones and a draw of the others.
SMILES,Dyrk1A ADPGlo,aDG glyco act,NPR1 activator,HSF1 inh,HSF-1 act,NPR2 activator
CCN(CC)c1ccc(NC(=O)c2ccc3c(c2)OCO3)cc1,0,0,0,0,0,0
Nc1nc(SCc2ccc(F)cc2)n[nH]1,0,0,0,0,0,0
Nc1c(S(=O)(=O)c2ccccc2)c2nc3ccccc3nc2n1CCN1CCOCC1,0,0,0,0,0,0
Nc1ccc2nc(-c3ccccn3)[nH]c2c1,0,0,0,-57.2,0,0
N#Cc1ccccc1COC(=O)c1cc(=O)c2ccccc2o1,0,0,0,0,63,0
COc1cc(C=C(c2nc3ccccc3s2)c2nc3ccccc3s2)ccc1O,0,0,0,0,0,0
FC(F)(F)c1cccc(NC(=S)NCc2ccccn2)c1,0,0,0,0,57,0
Cc1ccc2nc(SCc3ccc([N+](=O)[O-])cc3)nc(C)c2c1,0,0,0,-,-,0
N/C(=N\OC(=O)c1ccoc1)c1ccc(Br)cc1,0,0,0,0,69,0
COc1ccccc1OCCn1nc2ccccc2c1OC,-,0,0,-,-,0
CCN(Cc1ccccc1)C(=O)c1ccccc1C,0,0,0,0,0,0
OC(CNCc1ccco1)Cn1c2ccc(Br)cc2c2cc(Br)ccc21 (stereo unspecified),0,0,0,0,61,0
CCN1CCN(CCNC(=O)CCCCCn2c(=O)[nH]c3cc(C(=O)OC)ccc3c2=O)CC1,0,0,0,-54,0,0
O=C(CC(c1ccco1)S(=O)(=O)c1ccccc1)c1ccccc1 (stereo unspecified),0,0,0,0,85,0
COc1ccc(OC)c(S(=O)(=O)Nc2cnc3ccccc3c2)c1,0,0,0,0,0,0
CCOC(=O)CCCNS(=O)(=O)c1c(C)ccc2nsnc12,0,0,0,-89.3,0,0
Cc1ccccc1CN1CCN(Cc2cc3ccccc3o2)CC1CCO (stereo unspecified),0,0,0,0,0,0
COc1ccc(OC)c(N/C=C/C(=O)c2ccc(OC)c(OC)c2)c1,0,0,0,0,0,0
CCC(=O)N(CCC(c1ccco1)c1ccccc1OC)Cc1cccs1 (stereo unspecified),0,0,0,-75,0,0
C=CCn1c(C)cc(C(=O)COC(=O)[C@@H](NC(=O)c2ccccc2Cl)C(C)C)c1C,0,0,0,-61,0,0
COc1ccccc1OCCCOc1ccc(C)cc1Br,0,0,0,0,57,0
CCOc1cc(C(=O)OC(C)C(=O)Nc2ccccc2OC)ccc1OCC(=O)N1CCOCC1 (stereo unspecified),0,0,0,-,-,0
CCOCCCNC(=O)c1ccc(NC(=O)C2=CSCCO2)cc1,0,0,0,0,0,0
CCCN(CC(=O)Nc1ccccc1C)C(=O)Cc1n[nH]c(=O)c2ccccc12,0,0,0,-,-,0
CC(=O)Nc1ccc(C(=O)OCCCOC(=O)c2ccc(NC(C)=O)cc2)cc1,0,0,0,0,0,0
SMILES,Dyrk1A ADPGlo,aDG glyco act,NPR1 activator,HSF1 inh,HSF-1 act,NPR2 activator
O=C(CN1C(=O)c2ccccc2S1(=O)=O)c1ccc(Cl)cc1Cl,0,0,0,-68.0,0,0
Cc1ccc(Sc2ccc(NC(=O)CCl)cc2)cc1C,0,0,0,0,0,0
COC(=O)/C=C/COc1ccccc1[N+](=O)[O-],0,0,0,0,0,0
Cc1c(C(=O)N2CCc3ccccc32)oc2c1C(=O)CC(C)(C)C2,0,0,0,-,-,0
Cc1ccc(S(=O)(=O)NCCSc2nncn2C)cc1,0,0,0,0,0,0
CCN(CCNC(=O)CN1CCN(Cc2ccc(Cl)cc2)C1=O)c1ccccc1,0,0,0,0,70,0
COc1ccc(CNC(=O)C(c2ccc(C)o2)N(C(=O)c2snc(C(N)=O)c2N)c2ccccc2OC)cc1 (stereo unspecified),0,0,0,0,58,0
COc1ccc(C(=O)Nc2nccs2)cc1[N+](=O)[O-],0,0,0,-,-,0
CC1Sc2ccc(S(=O)(=O)CCC(=O)N3CCCCC3)cc2NC1=O (stereo unspecified),0,0,0,0,0,0
N#C/C(=C/c1ccc(N2CCCCCC2)o1)c1cccc(F)c1,0,0,0,0,81,0
Cc1ccnc(NC(c2ccsc2)c2ccc3ccc(C)nc3c2O)c1 (stereo unspecified),0,0,0,-54,0,0
CCNC(=O)CNC(=O)c1nn(Cc2ccccc2)c(=O)c2ccccc12,0,0,0,-71,0,0
Cc1ccc(C)c(NC(=O)c2cc(-c3cc(C)ccc3O)n[nH]2)c1,0,0,0,0,92,0
O=C(CCN1CCc2ccccc2CC1)c1ccc2c(c1)OCCO2,0,0,0,0,82,0
O=C(O)c1cc(-c2c[nH]c3ccccc23)nc2ccc3ccccc3c12,0,0,0,-68,0,0
CC(=O)c1cccc(NC(=O)COc2cc(C)on2)c1,0,0,0,-,-,0
CCNc1ccc(Br)cc(C(=O)/C=C/c2c(Cl)cccc2Cl)c1=O,0,0,-,0,73,-
Cc1[nH]nc(-c2ccc(O)c(C)c2O)c1Oc1ccccc1,0,0,79,0,0,0
Cc1c(N=C2N=C(NC(=O)Nc3ccc(Cl)cc3)c3ccccc32)c(=O)n(-c2ccccc2)n1C,0,0,75.8,0,0,0
Fc1cccc(Nc2ncnc3c2cnn3-c2ccccc2)c1,0,0,0,0,53,0
Cn1c(=O)cc(SCC(=O)N2CCCC2)c2ccc(Cl)cc21,0,0,0,0,0,0
NC1=NC(c2cn[nH]c2-c2cccc(F)c2)n2c(nc3ccccc32)N1 (stereo unspecified),0,0,0,-75,0,0
COc1ccc(S(=O)(=O)N2CCCCCC2)cc1NC(=O)CN(C)Cc1ccc2c(c1)OCO2,-,0,41,-,-,61
CCOC(=O)c1c(C)[nH]c(C)c1S(=O)(=O)N1CCN(c2cccc(C)c2)C(C)C1 (stereo unspecified),-,0,0,0,87,0
COc1ccc(OC)c(NC(=O)c2cc(-c3ccc(F)cc3OC(C)C)n[nH]2)c1,-,0,0,-,-,0
Nc1c(S(=O)(=O)c2ccccc2)c2nc3ccccc3nc2n1Cc1ccco1,0,19,0,0,0,0
CCCCNC(=O)C1CCCN1C(=O)Nc1cccc(OC)c1 (stereo unspecified),0,0,0,-52,0,0
S=C(NCCNC(=S)Nc1ccccc1Cl)Nc1ccccc1Cl,0,0,0,0,0,0
NS(=O)(=O)c1cccc(NC(=O)CC(NC(=O)c2ccccc2Cl)c2ccccc2)c1 (stereo unspecified),0,0,0,0,0,0
